For 104 compounds, B-score results are on record in PubChem BioAssay AID2642 (Johns Hopkins Ion Channel Center, 2010).

The whole screen tested about 310,000 compounds, of which about 3,900 (1.3%) were called active.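 How the source made its calls: active means compounds whose thallium flux B-score, printed positive for inhibition, exceeds three library SD while starting fluorescence stays within three; inactive means the rest.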 Many of the other results were omitted from the sample, so actives are more common in it than they were.

Potassium voltage-gated channel subfamily KQT member 1 (Homo sapiens), sequence (P51787 whole entry, looked up): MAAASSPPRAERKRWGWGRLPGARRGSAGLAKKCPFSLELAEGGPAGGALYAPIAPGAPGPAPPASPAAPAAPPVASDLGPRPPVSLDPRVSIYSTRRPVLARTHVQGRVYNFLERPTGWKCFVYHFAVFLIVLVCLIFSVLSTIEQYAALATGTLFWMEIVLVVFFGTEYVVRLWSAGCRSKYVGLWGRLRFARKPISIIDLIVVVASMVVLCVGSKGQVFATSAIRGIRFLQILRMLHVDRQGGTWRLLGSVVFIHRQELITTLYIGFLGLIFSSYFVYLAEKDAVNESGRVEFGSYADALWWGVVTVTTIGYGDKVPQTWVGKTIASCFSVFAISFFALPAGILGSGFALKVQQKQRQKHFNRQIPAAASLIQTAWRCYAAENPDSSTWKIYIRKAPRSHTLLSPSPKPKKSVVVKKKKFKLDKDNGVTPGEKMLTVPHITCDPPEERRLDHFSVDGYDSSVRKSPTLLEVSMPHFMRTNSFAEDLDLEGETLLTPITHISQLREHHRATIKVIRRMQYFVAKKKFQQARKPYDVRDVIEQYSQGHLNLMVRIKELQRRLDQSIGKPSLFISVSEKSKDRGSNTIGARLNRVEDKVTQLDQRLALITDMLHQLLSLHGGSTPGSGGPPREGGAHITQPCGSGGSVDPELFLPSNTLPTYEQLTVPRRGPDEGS

The assay has as its target Potassium voltage-gated channel subfamily KQT member 1 (Homo sapiens) (UniProt P51787). As to the kind of experiment: KCNQ1 potassium current blockers – cell-based, thallium flux, high-throughput, primary screen (AID 2642).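 Further: channel opened by potassium depolarization with thallium stimulus after 20 min compound exposure.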 Particulars: CHO-K1 KCNQ1, FluxOR thallium flux fluorescence, at 10 µM; active compounds read high.
With `O=C(NCCN1CCOCC1)c1ccc2c(c1)N(Cc1ccc(Cl)cc1)CCS2`, the B-score result is “inactive”.

Regarding `C#CCCOC(=O)N1C2=NC(C(=O)OC)=C(C(=O)OC)[C@@H]3N(C)c4ccc(OC)cc4[C@]23C[C@H]1C(=O)OC`, the B-score result is “inactive”.

Regarding `Cc1nc(N2CCN(c3ccccn3)CC2)c2c(C)c(C(=O)Nc3ccc(F)c(Cl)c3)sc2n1`, the B-score is 13 (active).

Consider `CCOC(=O)c1ccc(NC(=O)c2cccnc2)cc1`, for which the B-score entry was “inactive”.

Take `CCn1c(/C=C/Nc2ccccc2)[n+](CC)c2ccc(C(=O)OCC(F)(F)F)cc21`: the B-score was 9 (active).

Consider `Cc1ccc(NC(=O)CC(=O)Nc2ccc(C)cc2)cc1`, for which the B-score entry is “inactive”.

Regarding `CCc1nnc(NC(=O)CSc2nnc(COc3ccc(C#N)cc3)n2-c2ccccc2)s1`, the B-score result is “inactive”.

For `Cc1ccccc1-n1cc(CNC(=O)C2CCC(=O)N(C3CC3)C2)cn1` (centres undefined), the B-score result is “inactive”.

`CCOc1ccc(NC(=O)COc2ccc(C(=O)N3CCC(C(N)=O)CC3)cc2OC)cc1`: the B-score entry was “inactive”.

Consider `COc1ccccc1NC(=O)c1ccc(N2CC3CC(C2)c2cccc(=O)n2C3)c(NC(=O)c2cccnc2)c1` (centres undefined), for which the B-score entry was “inactive”.

Take `NS(=O)(=O)c1ccc(CCNC(=O)CNC(=O)Cc2ccccc2)cc1`: the B-score result was “inactive”.

Turning to `COC1=CCC2([N+](=O)[O-])CN(CC(=O)O)CC1([N+](=O)[O-])C2` (centres undefined), the B-score result was “inactive”.

`Cc1cc(C)nc(S/C=C/C(=O)c2ccccc2)n1`: the B-score entry was “inactive”.

As to `COc1ccccc1N(C)S(=O)(=O)c1ccc(Cl)c(C(=O)Nc2ccncc2)c1`, the B-score entry is “inactive”.

Take `CCOC(=O)c1cc(C)sc1NC(=O)C1CCC1`: the B-score result was “inactive”.

Regarding `COc1ccc(S(=O)(=O)N2CCN(C)CC2)c(C)c1`, the B-score result was “inactive”.

As for `COc1cccc(/C=N/Nc2cc(C)nc(-c3ccccc3O)n2)c1O`, the B-score was 7 (active).

As for `O=C1c2ccccc2C(=O)c2c1cccc2N1CCN(Cc2ccccc2)CC1`, the B-score is 6 (active).

For the compound `O=S(=O)(c1ccccc1)N1CCc2ccccc21`, the B-score entry is “inactive”.

Turning to `CCOC(=O)c1cnc(-n2nc(C)cc2C)nc1NNc1cc(C)nc(-c2ccccc2)n1`, the B-score result was “inactive”.

Regarding `O=C(O)c1ccc2c(=O)n3c(nc2c1)/C(=C/c1ccc(Cl)c([N+](=O)[O-])c1)CC3`, the B-score result is “inactive”.

Consider `COc1ccc(-c2oc3ncn(Cc4ccco4)c(=N)c3c2-c2ccc(OC)cc2)cc1`, for which the B-score is 9 (active).

Regarding `CN1CCN(NC(=O)Nc2ccc(Br)cc2)CC1`, the B-score result is “inactive”.

For the compound `CC1CCCC(N2CCN(C(=O)c3ccc(F)cc3)CC2)C1` (centres undefined), the B-score result was “inactive”.

On to `CN(C)C(=O)c1ccc2c(c1)C1C3CCC(C3)C1C(c1ccccc1)N2` (centres undefined), for which the B-score was 6 (active).

Consider `Cc1noc(C)c1CSCC(=O)Nc1ccc(Br)cc1Cl`, for which the B-score entry was “inactive”.

With `CC(C(=O)NC1CCCC1)N(c1ccc(Oc2ccccc2)cc1)S(C)(=O)=O` (centres undefined), the B-score entry is “inactive”.

Consider `CCCCS(=O)c1snnc1C` (centres undefined), for which the B-score result was “inactive”.

As to `COc1ccc(C(=O)Nc2sc(C)c(C)c2CN2CCOCC2)cc1`, the B-score result is “inactive”.

Consider `Cc1ccc(NC(=O)Nc2cccnc2)cc1`, for which the B-score entry was “inactive”.

As to `CCc1cc(C(N)=O)c(NC(=O)c2ccc(OC)cc2)s1`, the B-score entry was “inactive”.

In the case of `COc1ccc(N2CC(C(=O)N[C@@H](C)C(=O)N3CCCCC3)CC2=O)cc1` (some centres undefined), the B-score result was “inactive”.

Take `CCCCSc1nc2ccccc2[nH]1`: the B-score entry is “inactive”.

`Cc1ccc(C(=O)NCCN2CCOCC2)cc1C`: the B-score result was “inactive”.

For the compound `C=CCC1(CC=C)CCCN1C(=O)c1cc(COc2ccc(-n3cncn3)cc2)on1`, the B-score was 11 (active).

Regarding `Cc1ccc2nc(-c3ccncc3)cc(C(=O)Nc3ccc(OC(F)F)cc3)c2c1`, the B-score entry is “inactive”.

As for `C=CCn1c(SCc2ccc(C(=O)NCCO)cc2)nc2ccccc2c1=O`, the B-score result was “inactive”.

Take `COc1cc(S(=O)(=O)N2CCOCC2)ccc1NC(=O)COc1ccc(N(C)S(=O)(=O)c2ccc(C)cc2)cc1`: the B-score is 13 (active).

On to `CCc1ccccc1NC(=O)c1ccc2snnc2c1`, for which the B-score entry was “inactive”.

On to `Cc1nc2ccccc2cc1OCc1ccc(F)cc1`, for which the B-score is 11 (active).

On to `CC(C)NS(=O)(=O)c1ccc(NC(=O)C2CCCCC2)cc1`, for which the B-score entry was “inactive”.

Consider `COC(=O)c1ccc(COC(=O)C2CCN(S(=O)(=O)c3c(Cl)cccc3Cl)CC2)o1`, for which the B-score result is “inactive”.

Turning to `COc1ccc(NC(=O)C(CC(C)C)NC(=O)C2CCC(C)CC2)cc1` (centres undefined), the B-score entry was “inactive”.

`N#Cc1c(NC(=O)CCCN2C(=O)c3ccccc3C2=O)oc(-c2ccccc2)c1-c1ccccc1`: the B-score is 6 (active).

Regarding `CCOC(=O)c1ccc(NC(=O)Cn2cnc3cc(C)c(C)cc32)cc1`, the B-score was 7 (active).

For `O=C(Nc1nc(-c2ccco2)c(-c2ccco2)s1)c1ccco1`, the B-score entry was “inactive”.

With `CCCN(CC1COc2ccccc2O1)C(=S)Nc1ccc(C)cc1` (centres undefined), the B-score entry was “inactive”.

As to `CC(C)CC(=O)N1CCN(Cc2ccccc2Br)CC1`, the B-score result is “inactive”.

Regarding `Cc1cc(C)n(-c2nnc(C)n2NC(=O)c2cccc(Cl)c2)n1`, the B-score result was “inactive”.

Consider `CCCc1ccc(C(=O)[C@@H]2[C@@H](C(C)=O)N3c4ccc(F)cc4C=C[C@@H]3[C@@]23C(=O)Nc2ccccc23)cc1`, for which the B-score result was “inactive”.

For `CCCNC(=O)c1ccc(N2CCC3(CC2)CC(c2ccc(Cl)cc2)=NO3)c([N+](=O)[O-])c1`, the B-score result was “inactive”.

With `S=C(Nc1cccc(Cl)c1)Nc1ccc2c(c1)OCCO2`, the B-score is 8 (active).

Turning to `CCc1ccc(NC(=O)N2CCc3ccccc3C2)cc1`, the B-score entry is “inactive”.

On to `COc1ccccc1CC(=O)NCCc1c[nH]c2ccccc12`, for which the B-score entry is “inactive”.

On to `Cc1cccc(C(=O)Nc2nnc(S(=O)(=O)N3CCCCCC3)s2)c1`, for which the B-score entry was “inactive”.

Take `CC(NC(=O)COC(=O)C1CCN(S(=O)(=O)c2ccccc2C(F)(F)F)CC1)c1ccccc1` (centres undefined): the B-score result is “inactive”.

Regarding `COc1ccc(CCNCC(O)Cn2ccc3ccccc32)cc1OC` (centres undefined), the B-score entry was “inactive”.

`O=[N+]([O-])/C=C/c1ccc2c(ccn2Cc2ccccc2)c1`: the B-score entry is “inactive”.

As for `O=C(O)Cc1ccc(NC(=O)Nc2cccc3ccccc23)cc1`, the B-score entry was “inactive”.

Take `CC(C)CNc1ncnc2c1cnn2Cc1ccc(Cl)cc1`: the B-score entry was “inactive”.

`COCCN(C(=S)Nc1cccc(Cl)c1C)C(C)c1ccco1` (centres undefined): the B-score entry is “inactive”.

Regarding `N#CC1=C(SCc2ccccc2)NC(=O)C(C#N)C12CCCC2` (centres undefined), the B-score result was “inactive”.

With `N#Cc1ccc(CSc2ncccn2)cc1`, the B-score entry was “inactive”.

With `Cc1cc(C)n2nc(C(=O)OC(C)C(=O)c3cc(C)c(C)cc3C)nc2n1` (centres undefined), the B-score entry is “inactive”.

Turning to `COc1ccc(S(=O)(=O)N2CCCC(C(=O)NCCCn3ccnc3)C2)cc1OC` (centres undefined), the B-score entry is “inactive”.

With `CCN(C(=O)COC(=O)c1sccc1C)c1c(N)n(Cc2ccccc2)c(=O)[nH]c1=O`, the B-score result is “inactive”.

`CC1Cc2ccccc2N1S(=O)(=O)c1ccc(Cl)nc1` (centres undefined): the B-score entry was “inactive”.

With `CCOC(=O)C(C)n1cnc2scc(-c3ccc(C)c(C)c3)c2c1=O` (centres undefined), the B-score is 6 (active).

As to `C=CS(=O)c1sc(Cl)c(N2CCOCC2)c1[N+](=O)[O-]` (centres undefined), the B-score is 7 (active).

As for `Cc1cccc(CNS(=O)(=O)c2ccc(-c3cnc(C4CC4)o3)cc2)c1`, the B-score result was “inactive”.

For the compound `Cc1nnc(SCC(=O)Nc2ncc3c(n2)CC(C)(C)CC3=O)s1`, the B-score entry was “inactive”.

For `CN(C)S(=O)(=O)c1cccc(NC(=O)COC(=O)C2(c3ccccc3F)CCCC2)c1`, the B-score result was “inactive”.

With `Cc1c(NS(=O)(=O)c2ccc(NC3CCCC3)c([N+](=O)[O-])c2)c(=O)n(-c2ccccc2)n1C`, the B-score entry was “inactive”.

In the case of `Cc1nc2ccc(C(=O)N3CCN(c4ccccc4)CC3)cc2s1`, the B-score entry was “inactive”.

For the compound `C=CCn1c(-c2ccc3[nH]c(C)c(C)c3c2)n[nH]c1=S`, the B-score entry is “inactive”.

As to `CN(C)Cc1ccccc1C1(O)c2ccccc2CSc2ccccc21` (centres undefined), the B-score is 7 (active).

As for `CCOC(=O)c1cnc2c(c(C)nn2CC)c1Cl`, the B-score entry was “inactive”.

For `O=C(COC(=O)/C=C/c1cccs1)NC1CCCCC1`, the B-score entry is “inactive”.

As to `CSc1nc2ccc(S(=O)(=O)N3CCc4ccccc43)cc2s1`, the B-score result is “inactive”.

For `O=C(CCCN1C(=O)/C(=C\c2ccccc2)SC1=S)Nc1ccccc1O`, the B-score result was “inactive”.

With `COc1cccc(-c2cnc(OC(C)(C)C)nc2OC(C)(C)C)c1`, the B-score is 8 (active).

As to `Fc1cc(Br)ccc1NC(=S)Nc1cccnc1`, the B-score is 7 (active).

In the case of `O=C(Nc1ncc([N+](=O)[O-])s1)C1COc2ccccc2O1` (centres undefined), the B-score result was “inactive”.

Take `Cc1ccc(NC2=C(Cl)C(=O)OC2OC(=O)c2ccccc2C)cc1` (centres undefined): the B-score entry is “inactive”.

In the case of `Cc1cc(C(C)(C)C)oc1C(=O)N(CC(=O)NC1CCCC1)Cc1ccc(Cl)cc1`, the B-score result is “inactive”.

Regarding `O=C(CCN1c2ccccc2Sc2ccccc21)Nc1ccccc1`, the B-score is 12 (active).

Take `Cc1nnc2n1N=C(c1ccc3c(c1)NC(=O)CO3)CS2`: the B-score entry was “inactive”.

With `COc1cccc(C2CC(c3ccccc3)=NN2S(=O)(=O)c2ccccc2)c1OC` (centres undefined), the B-score result is “inactive”.

In the case of `CC1CCc2c(c3ccccc3[nH]c2=O)O1` (centres undefined), the B-score entry was “inactive”.

As to `CCC(C)(C)NC(=O)/C=C/c1cc(OC)c(OC)c(S(=O)(=O)N2CCc3ccccc32)c1`, the B-score entry is “inactive”.

Regarding `COc1cc(/C=C(\C#N)c2nc3ccccc3[nH]2)ccc1O`, the B-score is 9 (active).

With `CNS(=O)(=O)c1ccc(N2CCCC2=O)c([N+](=O)[O-])c1`, the B-score entry is “inactive”.

Take `O=C(O)CN1CCN(C(c2ccccc2)c2ccccc2)CC1`: the B-score result is “inactive”.

As to `Brc1ccc(C2CC(c3ccccc3)=Nc3ccccc3N2)cc1` (centres undefined), the B-score was 10 (active).

As for `CC(C)CCN1C(=O)c2ccc(C(=O)Nc3cccc(S(N)(=O)=O)c3)cc2C1=O`, the B-score entry was “inactive”.

Take `CC(=O)N/C(=C/c1ccc(Cl)cc1)C(=O)NCCc1c[nH]c2ccccc12`: the B-score entry was “inactive”.

As for `CS(=O)(=O)N1CCc2nc(-c3ccccc3)sc2C1`, the B-score result is “inactive”.

`CC1CCCN(S(=O)(=O)c2ccc(N(C(=O)c3cnccn3)C(C(=O)NC3CCCCC3)c3cccs3)cc2)C1` (centres undefined): the B-score result was “inactive”.

On to `Cc1cc([N+](=O)[O-])ccc1NC1CCCC1`, for which the B-score entry is “inactive”.

As for `CC(C)=CCc1c(O)c(CC=C(C)C)c2occ(-c3ccc(O)cc3)c(=O)c2c1O`, the B-score was 11 (active).

Regarding `CCCc1ccc(-c2c(C)sc(NC(=O)c3ccnn3C)c2C#N)cc1`, the B-score result was “inactive”.

As for `Cc1c(C(=O)NCCCc2ccccc2)cccc1[N+](=O)[O-]`, the B-score entry is “inactive”.

Regarding `COc1ccc(N2CCN(C(=O)/C(C#N)=C/c3ccccc3)CC2)cc1`, the B-score result was “inactive”.

As for `CCCCN(C)CCCNC(=O)c1cc(-c2cccs2)nc2ccccc12`, the B-score entry was “inactive”.
